Source: PubChem BioAssay (several laboratories)
PostGolgi yeast = growth inhibition of a yeast mutant, post-Golgi transport screen | 98,000 tested, 0.9% active | inhibition, % at 10 µM | post-Golgi transport phenotypic cell assay | AID 739;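 also: yeast cells grown in 1536-well plates; yeast grown about 18 h at 30C before absorbance read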
TNAP act DEA = activates human TNAP at intermediate phosphate acceptor concentration; P05186; 64,000 tested, under 10 active; purified TNAP, CDP-star luminescence, 100 mM DEA, 30 min; active compounds read high; scale: 0 levamisole-inhibited, 1 vehicle-only enzyme; activation factor at 20 µM;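 active = activation factor of at least 2 at 20 µM, relative to controls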
PostGolgi ctrl = growth of the yeast control strain, post-Golgi counter-screen; inhibition, % at 10 µM; efflux-deficient yeast background strain, growth absorbance A615, 16 h; AID 738; 98,000 tested, 5% active
hDAT+cocaine = human DAT dopamine uptake with cocaine, either direction; Q01959; LLC-PK1 hDAT cells, [14C]-dopamine uptake with cocaine IC80; actives deviate in either direction; B-score at 10 µM; 110,000 tested, 1.3% active; AID 449768;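 active = Z score or B-score, a plate-position-corrected score, falls beyond the plate's 99.7% confidence bounds, in either direction; inactive = both scores lie inside the 99.7% bounds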
Smad3 inh = blocks human Smad3 binding to FoxH1 peptide; TR-FRET Smad3/Dy647-FoxH1 peptide binding, europium anti-His; inhibition, % at 25 µM; 88,000 tested, 0.29% active; AID 630;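 active = compounds that reduce the energy-transfer binding signal between the protein and its labelled peptide by more than half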
Target sequence (P84022 whole entry, looked up): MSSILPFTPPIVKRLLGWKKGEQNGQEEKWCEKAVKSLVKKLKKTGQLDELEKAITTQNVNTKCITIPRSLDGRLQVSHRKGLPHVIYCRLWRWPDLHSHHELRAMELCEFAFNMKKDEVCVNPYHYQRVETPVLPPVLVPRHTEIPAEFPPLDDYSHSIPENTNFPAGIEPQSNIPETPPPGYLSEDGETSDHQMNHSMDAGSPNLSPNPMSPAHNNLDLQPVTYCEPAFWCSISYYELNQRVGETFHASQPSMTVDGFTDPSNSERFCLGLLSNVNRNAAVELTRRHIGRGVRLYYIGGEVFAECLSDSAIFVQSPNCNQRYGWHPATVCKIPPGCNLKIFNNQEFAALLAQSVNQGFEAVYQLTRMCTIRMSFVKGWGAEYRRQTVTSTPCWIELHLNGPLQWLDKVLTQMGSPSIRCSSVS
Cav32 inh = inhibitors of human Cav3.2 T-type calcium channel | B-score at 10 µM | AID 449739 | 100,000 tested, 4% active | Cav3.2-expressing cells, Fluo-4 calcium fluorescence FDSS; active compounds read low | O95180;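 active = single-dose well whose peak fluorescence ratio is a statistical outlier from its plate by either plate-standardised score or position-corrected B-score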
A number is an active result. In the library only some 8.7% were active in any assay of this set; here they are far more common. Rule as the data show it, unless noted: active = inhibition above about 30%; inactive = the rest.

What do the screens show for `CCOc1cc(S(=O)(=O)NC2CCCC2)ccc1Cl`?
PostGolgi yeast: inactive; TNAP act DEA: inactive; PostGolgi ctrl: inactive; hDAT+cocaine: inactive; Smad3 inh: inactive; Cav32 inh: inactive

How did Oc1ccccc1-c1cc(-c2ccccc2Cl)[nH]n1 do in these assays?
PostGolgi yeast: inactive; TNAP act DEA: inactive; PostGolgi ctrl: 75; hDAT+cocaine: inactive; Smad3 inh: inactive; Cav32 inh: inactive

How did CCC(C)[C@H](NC(=O)N1CCN(c2cccc(C(F)(F)F)c2)CC1)C(=O)OC (stereo not given in full) do in these assays?
PostGolgi yeast: inactive; PostGolgi ctrl: inactive; hDAT+cocaine: 3.2; Smad3 inh: inactive; Cav32 inh: inactive

What do the screens show for `COc1ccc(C(=O)NCc2ccc(C)cc2)cc1S(=O)(=O)N1CCCc2ccccc21`?
PostGolgi yeast: inactive; PostGolgi ctrl: inactive; hDAT+cocaine: inactive; Cav32 inh: inactive

How did Cc1n[nH]c(C)c1C(=O)CC1(O)C(=O)N(Cc2ccccc2)c2ccc(Br)cc21 (stereo not given) do in these assays?
PostGolgi yeast: inactive; PostGolgi ctrl: 30.4; hDAT+cocaine: inactive; Smad3 inh: inactive; Cav32 inh: inactive

How did CCC(C)NC(=O)CC(NS(=O)(=O)c1ccc(Cl)cc1)c1ccco1 (stereo not given) do in these assays?
PostGolgi yeast: inactive; TNAP act DEA: inactive; PostGolgi ctrl: inactive; hDAT+cocaine: inactive; Smad3 inh: inactive; Cav32 inh: inactive

What do the screens show for `COc1cc(/C=N/NC(=Nc2ccc(C)cc2)c2nc3ccccc3s2)ccc1O`?
PostGolgi yeast: inactive; PostGolgi ctrl: 55; hDAT+cocaine: inactive; Smad3 inh: inactive; Cav32 inh: inactive

How did O=C(CC1Nc2ccccc2NC1=O)NCC1COc2ccccc2O1 (stereo not given) do in these assays?
PostGolgi yeast: inactive; TNAP act DEA: inactive; PostGolgi ctrl: inactive; hDAT+cocaine: inactive; Smad3 inh: inactive; Cav32 inh: inactive

What do the screens show for `COc1nc(N)c(S(=O)(=O)c2ccccc2C)cc1C#N`?
PostGolgi yeast: inactive; PostGolgi ctrl: inactive; hDAT+cocaine: inactive; Cav32 inh: -3.9

How did Cc1ccc(CNC(=O)c2cccc(S(C)(=O)=O)c2)cc1 do in these assays?
PostGolgi yeast: inactive; PostGolgi ctrl: inactive; hDAT+cocaine: inactive; Smad3 inh: inactive; Cav32 inh: inactive

Results for CC(C)(C)C(=O)Nc1ccc(C(=O)NCc2cccnc2)cc1 ?
PostGolgi yeast: inactive; PostGolgi ctrl: inactive; hDAT+cocaine: inactive; Smad3 inh: inactive; Cav32 inh: inactive

What do the screens show for `O=C1c2ccccc2N2C(=O)c3ccccc3[C@H]2N1c1ccccc1`?
PostGolgi yeast: inactive; PostGolgi ctrl: inactive; hDAT+cocaine: -2.7; Smad3 inh: inactive

What do the screens show for `O=C(Nc1ccccc1Oc1ccccc1)c1cccc([N+](=O)[O-])c1`?
PostGolgi yeast: inactive; PostGolgi ctrl: inactive; hDAT+cocaine: inactive; Cav32 inh: inactive

What do the screens show for `O=C(c1cccc(F)c1)N1CCN(Cc2c[nH]c3ccccc23)CC1`?
PostGolgi yeast: inactive; TNAP act DEA: inactive; PostGolgi ctrl: inactive; hDAT+cocaine: inactive; Smad3 inh: inactive; Cav32 inh: inactive

What do the screens show for `O=c1c2c3c(sc2nc2sc(C4CC4)nn12)CCCC3`?
PostGolgi yeast: inactive; TNAP act DEA: inactive; PostGolgi ctrl: inactive; hDAT+cocaine: inactive; Smad3 inh: inactive; Cav32 inh: inactive

Results for CNS(=O)(=O)c1cccc2nsnc12 ?
TNAP act DEA: inactive; Smad3 inh: inactive

Results for Cc1nc(CSc2nnc3scc(-c4ccccc4)n23)cs1 ?
PostGolgi yeast: inactive; TNAP act DEA: inactive; PostGolgi ctrl: inactive; hDAT+cocaine: inactive; Smad3 inh: inactive; Cav32 inh: inactive

What do the screens show for `Cc1cc(N2CCCCCC2)nc(-c2ccccc2O)n1`?
PostGolgi yeast: inactive; TNAP act DEA: inactive; PostGolgi ctrl: 34.2; Smad3 inh: inactive

Results for O=C(Nc1nc(-c2cccs2)c(-c2ccccc2)s1)c1ccco1 ?
PostGolgi yeast: 36; TNAP act DEA: inactive; PostGolgi ctrl: 32; hDAT+cocaine: inactive; Smad3 inh: inactive; Cav32 inh: inactive
